# Compounds with a hit are over-represented: about 3.3% of the library has one in this group of screens.
# SARS PLpro yeast – SARS-CoV PLP inhibition in yeast; S. cerevisiae expressing SARS-CoV PLpro, growth rescue; Potency, µM (doses to about 32.9 µM), without a hit: at the highest dose activity, positive = growth rescue, actives largely listed as activators; hit rate 0.19% among 330,000; calls by dose curve; also: 0% is about no effect; nearly all actives have a fitted effect of over 55% in size
# NS1 function inh – blocks influenza NS1 protein function; hit rate 0.4% among 270,000; Potency, µM (doses to about 46.1 µM), inactives show at the top dose activity, positive = more growth; calls by dose curve; also: actives are rising curves; nearly all actives have a fitted effect of over 50% in size
#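 OD600 was taken as the measure of yeast growth restored by compound in an NS1-expressing S. cerevisiae strain. Cells had been washed out of glucose medium and diluted 1:100 into galactose -URA medium, pH 6.0.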
# LmPK inh – inhibitors of Leishmania mexicana pyruvate kinase; purified LmPK, Kinase-Glo ATP luminescence, 1 h; Potency, µM (series often up to 57.5 µM), without a hit: at the highest dose activity change, negative = inhibition, hits mostly inhibitors; Q27686; hit rate 0.37% among 290,000; also: % is scaled to controls: 0 for no effect and ±100 for the full control effect
# Target sequence (Q27686 whole entry, looked up): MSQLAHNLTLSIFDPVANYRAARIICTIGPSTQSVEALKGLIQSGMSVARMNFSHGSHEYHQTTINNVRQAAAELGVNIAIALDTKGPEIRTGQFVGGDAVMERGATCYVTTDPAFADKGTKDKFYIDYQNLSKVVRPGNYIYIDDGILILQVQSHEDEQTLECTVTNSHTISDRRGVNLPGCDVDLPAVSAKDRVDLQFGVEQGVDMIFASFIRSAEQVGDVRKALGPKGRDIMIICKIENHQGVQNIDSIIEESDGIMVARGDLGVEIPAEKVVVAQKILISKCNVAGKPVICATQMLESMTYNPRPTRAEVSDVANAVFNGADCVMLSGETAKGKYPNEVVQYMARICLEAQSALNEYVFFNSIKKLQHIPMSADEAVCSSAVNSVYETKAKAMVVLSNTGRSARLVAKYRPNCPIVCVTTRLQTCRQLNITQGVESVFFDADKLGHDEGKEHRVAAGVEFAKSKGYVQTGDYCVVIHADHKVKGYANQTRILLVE
#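 Purified LmPK (0.1 nM) with 0.5 mM PEP and 0.1 mM ADP in imidazole buffer pH 7.2 with MgCl2/KCl, 1 h at room temperature. ATP formed was read by luciferase luminescence and normalized to no-enzyme and uninhibited controls.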
# Sm TGR inh – S. mansoni TGR enzyme inhibition. Q962Y6. purified TGR, DTNB reduction, TNB absorbance 405 nm. Potency, µM (titrated, usually from 114 µM), inactives show at the highest dose activity change, negative = inhibition, actives largely listed as inhibitors. hit rate 3% among 360,000; also: % is scaled to controls: 0 for no effect and ±100 for the full control effect; nearly all actives have a fitted effect of over 60% in size
#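 TGR 20 nM + NADPH 100 uM (dispensed conc.), cpd preinc 15 min RT; start with NADPH (500 uM addition) then DTNB (15 mM addition). Kinetic TNB absorbance, 405 nm filter. Four-parameter Hill fit across titration.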
# Tb PYK inh – T. brucei pyruvate kinase inhibition; Potency, µM (doses to about 76.8 µM), inactives show top-dose activity, negative = inhibition, hits mostly inhibitors; TbPYK enzyme, Kinase-Glo Plus ATP luminescence, 45 min; hit rate 0.12% among 410,000; AID 624173; also: % is scaled to controls: 0 for no effect and ±100 for the full control effect; nearly all actives have a fitted effect of over 50% in size
#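 Activity of T. brucei pyruvate kinase was followed by Kinase-Glo Plus luminescence after the enzyme reacted 45 min at room temperature with 130 uM ADP (final) and substrate. Test compounds were added before ADP at multiple concentrations.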
# RE007 growth inh – less growth of the S. pombe RE007 Vpr strain. AID 651644. Potency, µM (top dose mostly 92.2 µM), without a hit: at the top dose activity change, negative = less growth, actives largely listed as inhibitors. S. pombe RE007 Vpr strain, BacTiter-Glo ATP luminescence, 24 h. hit rate 0.21% among 360,000; active = well fitted falling curve with a large enough effect; inconclusive = small, poorly fitted or top-dose-only effect; inactive = no such curve, though single readings can be large or run the other way; also: % is scaled to controls: 0 for no effect and ±100 for the full control effect; nearly all actives have a fitted effect of over 50% in size
#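 Fission yeast strain RE007, carrying one chromosomally integrated HIV-1 vpr copy, was seeded at OD 0.01 in PMG+AL medium with 23 nL pinned compound. After 24 h at 30 °C and 99% humidity, viability was read by BacTiter-Glo luminescence.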
# Numbers without * were called inactive; ? = inconclusive; . = no result shown; [ ] = dose if it differs, or a comment. Unless noted, calls follow the shape of the dose curve; as a rule, active = well fitted curve in the direction sought with a large enough effect; inconclusive = small, poorly fitted or top-dose-only effect, or another doubt; inactive = no such curve, though single readings can be large; an effect the other way counts as inactive or inconclusive. Potency is read from the fitted curve at half-maximal effect.
SMILES,SARS PLpro yeast,NS1 function inh,LmPK inh,Sm TGR inh,Tb PYK inh,RE007 growth inh
COc1cccc(Cn2c(=O)n(-c3cccc(Cl)c3C)c(=O)c3c4c(sc32)CN(C(C)=O)CC4)c1,.,.,.,3%,0%,.
O=C(O)c1ccccc1Nc1ccc([N+](=O)[O-])cc1C(=O)O,2%,11%,3%,-14%,1%,15%
C=CCNC(=O)C1CC2Cn3c(nc4ccccc43)C2N1C (stereo not drawn),1%,2%,-2%,?,0%,0%
Cc1ccc2c(c1)C(=O)OC(C(=O)Nc1ccc(C(=O)O)cc1)C2 (stereo not drawn),.,.,.,1%,4%,.
CCOC(=O)c1ccccc1NC(=O)N1CCN2CCCCC2C1 (stereo not drawn),.,.,.,6%,4%,.
NC(=O)/N=C(\N)NC(=O)c1ccccc1,.,-3%,.,.,.,.
Cc1ccc(S(=O)(=O)NCC(=O)N(CCc2ccccc2)CC(=O)NCc2ccco2)cc1,2%,-1%,1%,35µM*,-3%,26%
O=C1CC(Sc2ncccn2)C(=O)N1c1ccccc1C(F)(F)F (stereo not drawn),4%,-24%,-1%,40µM*,0%,-6%
COc1cc2c(cc1OC)n(CC(=O)c1cc(C)ccc1C)c(=O)n1nc(CCn3nc(C)cc3C)nc21,.,.,.,-3%,5%,.
CCOC(=O)c1nnn(-c2nonc2-n2cccc2)c1CCl,-4%,-15%,7%,8.9µM*,3%,-12%
O=C(CSc1nc2scc(-c3ccco3)c2c(=O)n1-c1ccccc1)N1CCOCC1,1%,-3%,9%,45µM*,0%,-8%
CCOC(=O)N1CCN(CCC(=O)c2ccc(Br)cc2)CC1,-12%,-7%,-3%,0%,1%,35µM*
O=C(O)CCc1ccc(-c2cccs2)n1CCC(=O)O,11%,11%,7%,7.1µM*,-7%,-11%
O=S(=O)(CCSc1nc2ccccc2s1)c1nc2ccccc2s1,-60%,-7%,6%,0.1µM*,1%,-28%
Cc1cc(Nc2cccc(Cl)c2C)n2nc(Cc3ccccc3)nc2n1,.,.,.,2%,-1%,.
O=[N+]([O-])c1cc(-c2nc(-c3ccco3)no2)ccc1NCc1ccccc1,.,.,.,35µM*,-1%,.
Cc1ccc(C2C=C(c3ccccc3OC(F)F)Nc3ncnn32)cc1 (stereo not drawn),-10%,-10%,1%,?,7%,13%
Cc1ccc(NC(=O)COC(=O)/C=C/c2ccc(Br)o2)cc1S(=O)(=O)N(C)C,0%,1%,3%,25µM*,1%,-13%
O=C(NCCC1=CCCCC1)c1ccc2c(=O)n3nc(Nc4ccccc4)sc3nc2c1,.,.,.,-9%,-6%,.
CN1C2CCC1CC(NC(=O)n1c(=O)[nH]c3ccccc31)C2 (stereo not drawn),.,.,.,.,-6%,.
CCCCCCCCCCOCC(O)CN (stereo not drawn),.,.,.,.,3%,.
Oc1ccc2ccccc2c1/C=N/n1cnnc1,-32%,-12%,-3%,-17%,.,-1%[3.69 µM]
Cn1c(-c2ccccc2)c(C(=O)CCl)c2ccccc21,-2%,-7%,3%,6.3µM*,-3%,-20%
Cc1cc(CN(C)C(=O)CC2C(=O)NCCN2Cc2c(F)cccc2Cl)n[nH]1 (stereo not drawn),-1%,1%,3%,40µM*,-5%,-6%
O=C(CSc1oc(-c2ccccc2)nc1S(=O)(=O)c1ccc(Br)cc1)c1ccccc1,.,.,.,?,-19%,.

# Source: PubChem (National Center for Advancing Translational Sciences (NCATS))
